Molecules are shown by their SMILES. Where “and” joins values, the source holds several entries; their conditions need not be identical. Equal entries are not always repeated. Inconclusive results are not listed. A call without a number means that no potency is given here. A structure can be active in one record and inactive in another. Calls of active or inactive are those of the source. The call rests on the fitted dose curve; in most records, active means well fitted cell-killing curve with a large enough effect in the repeat runs; inconclusive means weak or mixed curves; inactive means flat fitted curve, though single readings scatter.
Potency means the concentration at half of the fitted maximal effect.

The nature of this assay: qHTS RealTime-Glo MT Cell Viability Assay in HepG2 cells - 24 hour (AID 1224867). Further: nearly all actives have a fitted effect of over 50% in size. The following applies: RealTime-Glo luminescence; series mostly up to 76.8 µM. The source says: U.S. Tox21 Program National Center for Advancing Translational Sciences [NCATS] NIH Chemical Genomics Center [NCGC] U.S. Environmental Protection Agency [EPA] National Institutes of Environmental Health Sciences [NIEHS] National Toxicology Program [NTP] U.S. Food and Drug Administration [FDA] Tox21 Assay Overview: Measure of cell viability is critical in the cell-base assay. Analysis of cell viability is necessary for the characterization of cell responses to cytotoxic drugs and environmental stress. A RealTime-Glo MT Cell Viability Assay to monitor cell viability in real time of continues cell culture during 40 hours of compound treatment was used to screen Tox21 10K library compounds in HepG2 cells. The RealTime-Glo MT Cell Viability Assay is a nonlytic, homogeneous, bioluminescent method to measure cell viability in real time using a simple, plate-based method. The assay involves adding NanoLuc luciferase and a cell-permeant prosubstrate to cells in culture. Viable cells reduce the proprietary prosubstrate to generate a substrate for NanoLuc luciferase. This substrate diffuses from cells into the surrounding culture medium, where it is rapidly used by the NanoLuc Enzyme to produce a luminescent signal. The signal correlates with the number of viable cells, making the assay well suited for cytotoxicity studies.
Tox21 Assay Protocol Summary: The mixture of HepG2 cell suspension and reagents were dispensed at 600cells/6 ul/well in 1536-well tissue culture treated black solid bottom plates using a Multidrop dispenser. After the assay plates were incubated at a 37 C/5% CO2 incubator for 5 hours, 23 nL of compounds dissolved in DMSO, positive and negative controls was transferred to the assay plate by a pintool work station. The plates were incubated at 37 C for 40 hours. The luminescence intensity were measured at 0h, 8h, 16h, 24h, 32h and 40h time points using ViewLux plate reader during compound treatment.
For orientation: Quantitative high-throughput screening tests each substance at several concentrations.
On to `Nc1ccc(-c2ccc(N)cc2)cc1`, for which the Potency result was “inactive”. As for `Cc1cc(Cl)ccc1N`, the Potency entry was “inactive”. Take `CCCCCC[n+]1ccccc1`: the Potency entry was “inactive”. Regarding `CNC`, the Potency result is “inactive”. As to `O=C(O)COc1ccc(Cl)cc1Cl`, the Potency entry is “inactive”. With `CCCC[n+]1ccccc1`, the Potency entry is “inactive”.

Consider `O=C(O)c1ccccc1O`, for which the Potency result is “inactive”. In the case of `CCCCCCCCCCCCCC[P+](CCCCCC)(CCCCCC)CCCCCC`, the Potency was 9.82 µM (active) and 19.7 µM (active) and inactive. The result for `COP(=O)(OC)OC=C(Cl)Cl` reads “inactive”. On to `C=CCOC(Cn1ccnc1)c1ccc(Cl)cc1Cl` (stereo not given), for which the Potency result is “inactive”. Take `O=C(O)C(Cl)Cl`: the Potency result was “inactive”. Turning to `O=C(O)c1nc(Cl)ccc1Cl`, the Potency result was “inactive”. In the case of `O=C(O)CCl`, the Potency result was “inactive”. Turning to `CCn1cc[n+](C)c1C`, the Potency entry was “inactive”.

As for `Nc1ccccc1`, the Potency result was “inactive”. Take `CCCn1cc[n+](C)c1`: the Potency entry was “inactive”.

Consider `Oc1ccccc1-c1ccccc1`, for which the Potency entry was “inactive”. For `C[C@]12CCC(=O)C=C1CC[C@@H]1[C@@H]2CC[C@]2(C)C(=O)CC[C@@H]12`, the Potency entry was “inactive”. The result for `O=[N+]([O-])c1ccccc1O` reads “inactive”; that for `Cc1cc(Cl)ccc1OCC(=O)O`, “inactive”. Take `COc1ccc(N)cc1`: the Potency entry is “inactive”. Take `O=S(=O)(O)O`: the Potency result was “inactive”. As to `Nc1ccc(Cl)cc1`, the Potency result was “inactive”. For the compound `CN(C)[C@@H]1C(=O)C(C(N)=O)=C(O)[C@@]2(O)C(=O)C3=C(O)c4c(O)cccc4[C@@](C)(O)[C@H]3[C@H](O)[C@@H]12`, the Potency result is “inactive”.

In the case of `COCC(=O)N(c1c(C)cccc1C)C(C)C(=O)OC` (stereo not given), the Potency result is “inactive”. For the compound `COP(=O)(OC)C(O)C(Cl)(Cl)Cl` (stereo not given), the Potency entry was “inactive”. For the compound `CCCCCCn1cc[n+](C)c1`, the Potency entry was “inactive”.

With `O=c1nc(O)n(Cl)c(=O)n1Cl`, the Potency result was “inactive”. With `CCC(=O)C(CC(C)N(C)C)(c1ccccc1)c1ccccc1` (stereo not given), the Potency entry is “inactive”. Take `CCCCCCCCCCCCOS(=O)(=O)O`: the Potency entry was “inactive”. For `COc1ccccc1N`, the Potency entry is “inactive”. The result for `Nc1ccc(-c2ccc(N)c(Cl)c2)cc1Cl` reads “inactive and 49 µM (active)”.

With `OCCOc1ccccc1`, the Potency entry was “inactive”. Turning to `CCCCCCCCCCCC(=O)O`, the Potency result is “inactive”. With `Cc1cc(-c2ccc(N)c(C)c2)ccc1N`, the Potency result was “inactive”. As for `CCCC[N+]1(C)CCCCC1`, the Potency entry is “inactive and 48.8 µM (active)”. In the case of `O=[N+]([O-])O`, the Potency entry is “inactive”. On to `O=C(O)C(Cl)(Cl)Cl`, for which the Potency entry was “inactive”. For the compound `CCCCCCCCCCCCCCCCn1cc[n+](C)c1`, the Potency result is “inactive and 49.4 µM (active) and 43.8 µM (active)”.

As to `CCCCCCCCCCn1cc[n+](C)c1`, the Potency result was “inactive”.

The values are drawn from PubChem BioAssay (Tox21).
